Bioassay records deposited in PubChem BioAssay by Bradner/Qi Labs at DFCI.
CBX7 inh: CBX7 inhibition, primary AlphaScreen | O95931 | AlphaScreen His6-CBX7 / biotin-H3K27me3 peptide binding; active compounds read low | normalised signal (fraction of DMSO) (test concentration not listed) | 66,000 tested, 1.1% active | AID 1224903; in the data active = normalised signal below about 0.5
Target sequence (O95931 whole entry, looked up): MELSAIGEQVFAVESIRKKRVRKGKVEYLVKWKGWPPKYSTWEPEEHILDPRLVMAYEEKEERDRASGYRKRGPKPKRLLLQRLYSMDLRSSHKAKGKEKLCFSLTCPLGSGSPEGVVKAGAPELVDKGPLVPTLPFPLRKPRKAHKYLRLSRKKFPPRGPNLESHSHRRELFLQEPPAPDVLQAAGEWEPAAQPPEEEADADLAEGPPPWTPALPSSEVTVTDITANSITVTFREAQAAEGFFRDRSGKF
Active calls of the source: *. Many of the other results were omitted from the sample, so hits are more common in it than they were.

Results for Cc1ccc(S(=O)(=O)NC(C)C(c2cccs2)N2CCN(c3ccc(F)cc3)CC2)cc1 (configuration not stated) ?
CBX7 inh: 0.832

How did CC1CC(C)CN(S(=O)(=O)c2ccc3c(c2)N(CC(=O)N2CCOCC2)C(=O)CO3)C1 (configuration not stated) do in these assays?
CBX7 inh: 1

How did COc1ccccc1N1C(=O)C2C3C=CC(C3=C(C)C)C2C1=O (configuration not stated) do in these assays?
CBX7 inh: 0.907

How did CCCC(=O)NC(c1cccs1)c1cc(Cl)c2cccnc2c1O (configuration not stated) do in these assays?
CBX7 inh: 0.27*

Results for Cc1ccc(S(=O)(=O)c2cn(CC(=O)Nc3ccc(F)cc3)c3ccc(Cl)cc3c2=O)cc1 ?
CBX7 inh: 0.943

How did O=C(c1ccccc1)N1CCn2c3c(c4cc(C5CCCCC5)ccc42)CCCC31 (configuration not stated) do in these assays?
CBX7 inh: 0.695

Results for O=C(CCc1ccccc1)NC(c1ccc(Cl)cc1)c1ccc2cccnc2c1O (configuration not stated) ?
CBX7 inh: 0.621

How did Cc1ccc(-c2nc3ccccc3s2)cc1NC(=O)Cc1ccccc1 do in these assays?
CBX7 inh: 1.2

How did CCOc1ccc2nc(N3CCC(C(=O)NC4CCCC(C)C4C)CC3)sc2c1 (configuration not stated) do in these assays?
CBX7 inh: 1.01

Results for CCCCNS(=O)(=O)c1cc(-c2nnc(OC)c3ccccc23)ccc1C ?
CBX7 inh: 0.849

Results for COCCN(CCOC)S(=O)(=O)c1ccc(C(=O)Nc2nnc(-c3cccc(OC)c3)o2)cc1 ?
CBX7 inh: 0.948

How did CCCn1cnc2cc(NCc3ccc(OCC)cc3)ccc21 do in these assays?
CBX7 inh: 0.445*

Results for Cc1ccc2[nH]c(C)c(CCNS(=O)(=O)c3ccc(F)cc3)c2c1 ?
CBX7 inh: 0.452*

How did CCOC(=O)c1cnc2c(C)cccc2c1Nc1ccc(N(C)C)cc1 do in these assays?
CBX7 inh: 0.253*

Results for COc1ccc(OC)c(NC2c3ccccc3C(=O)N2c2ccc(Cl)cn2)c1 (configuration not stated) ?
CBX7 inh: 0.344*

How did COc1cc(CN2CCN(Cc3ccccc3Br)CC2)cc(OC)c1OC do in these assays?
CBX7 inh: 1.05

What do the screens show for `CCCN1CCN(CCCNC(=O)c2cc3c(-c4ccc(OC)c(OC)c4)nn(C)c3s2)CC1`?
CBX7 inh: 0.916

Results for CCCn1cnc2cc(NCc3ccccn3)ccc21 ?
CBX7 inh: 0.349*

How did CCCCCCCNC(=O)CN1C(=O)CSc2ccc(S(=O)(=O)N(C)C3CCCCC3)cc21 do in these assays?
CBX7 inh: 1.06

Results for Cc1cccc2nc(-c3ccc(N(C)C)cc3)c(Nc3ccc4c(c3)OCO4)n12 ?
CBX7 inh: 0.836

How did Cc1noc(C)c1S(=O)(=O)N1CCCC(C(=O)Nc2cccc(F)c2)C1 (configuration not stated) do in these assays?
CBX7 inh: 1.06

Results for Fc1ccc(-c2[nH]c(-c3cccs3)nc2-c2ccccc2)cc1 ?
CBX7 inh: 0.89

What do the screens show for `Cc1cccc(-n2c(-c3ccccc3F)nc3c(cnn3-c3ccccc3)c2=O)c1`?
CBX7 inh: 0.486*

What do the screens show for `Cc1nc2cc(-c3ccccc3)nn2c(C)c1CCC(=O)O`?
CBX7 inh: 1.04

What do the screens show for `CC(C)CN(CC(C)C)S(=O)(=O)c1ccc(C(=O)Nc2nnc(-c3ccc(Cl)s3)o2)cc1`?
CBX7 inh: 0.863

Results for C#CC(O)(c1ccc(OC)cc1)c1ccc(OC)c2ccccc12 (configuration not stated) ?
CBX7 inh: 0.976

How did COc1ccc(-c2csc(Nc3cccc(C(C)=O)c3)n2)cc1OC do in these assays?
CBX7 inh: 0.795

How did COc1ccccc1C(=O)Nc1c(-c2ccc(F)cc2)nc2ccccn12 do in these assays?
CBX7 inh: 0.97

What do the screens show for `CCn1c(SCC(=O)Nc2cccc(OC)c2)nnc1-c1c[nH]c2ccccc12`?
CBX7 inh: 1.11

Results for COc1ccc(-n2nnc3c(=O)n(CC(=O)NCc4ccccc4)cnc32)cc1 ?
CBX7 inh: 0.907

What do the screens show for `COc1cccc(OC)c1C(=O)Nc1ccc(S(=O)(=O)Nc2nccs2)cc1`?
CBX7 inh: 1.02

Results for CCN(CCCNC(=O)c1nn(-c2ccccc2OC)c(=O)c2ccccc12)c1cccc(C)c1 ?
CBX7 inh: 0.481*

Results for COc1ccc(-c2cn3c(C)c(C(=O)NCC(C)C)sc3n2)cc1 ?
CBX7 inh: 0.925

How did CCN(CC)CC(=O)Nc1c2c(nc3c1CCC3)CCC2 do in these assays?
CBX7 inh: 1.02

How did c1ccc(CSc2nnc3c(n2)[nH]c2ccccc23)cc1 do in these assays?
CBX7 inh: 1.1

Results for Cc1cccc2nc(-c3ccsc3)c(Nc3ccc(C(C)C)cc3)n12 ?
CBX7 inh: 0.814

How did CCCCn1cnc2cc(NCc3ccc(Cl)cc3)ccc21 do in these assays?
CBX7 inh: 0.223*

What do the screens show for `Cc1ccc(NC2c3ccccc3C(=O)N2c2ccc(Cl)cn2)cc1F` (configuration not stated)?
CBX7 inh: 1.18

What do the screens show for `CCCCN(C)S(=O)(=O)c1ccc(C(=O)Nc2nnc(-c3ccc(OC)cc3OC)o2)cc1`?
CBX7 inh: 0.972

Results for COc1ccc(-c2nnc(NC(=O)c3ccc(S(=O)(=O)N4CCOCC4)cc3)o2)c(OC)c1 ?
CBX7 inh: 0.583

Results for CCCN(CCC)S(=O)(=O)c1ccc2c(c1)N(CC(=O)N(C)Cc1ccccc1)C(=O)CS2 ?
CBX7 inh: 0.564

Results for Cc1ccc(NCc2nc3ccccc3n2Cc2ccccc2)cc1 ?
CBX7 inh: 0.852

Results for CCN1C(=O)c2ccccc2S(=O)(=O)c2ccc(C(=O)N3CCN(c4ccccn4)CC3)cc21 ?
CBX7 inh: 1.02

How did Cc1cc(N2CCOCC2)nc2ccc(NC(=O)Cc3cccc(C(F)(F)F)c3)cc12 do in these assays?
CBX7 inh: 1.16

Results for NC(=O)c1nnn(-c2nonc2N)c1CSc1nc2ccccc2o1 ?
CBX7 inh: 0.734

What do the screens show for `CCCCN(C)S(=O)(=O)c1ccc(C(=O)Nc2ccccc2-c2nc3ccccc3o2)cc1`?
CBX7 inh: 1.04

How did CC1(C(=O)NC2CCCCCC2)CCC(=O)N1Cc1cccs1 (configuration not stated) do in these assays?
CBX7 inh: 1.21

Results for CCOC(=O)N1CCC(NC(=O)c2nc(-c3cccc(OC)c3)oc2C)CC1 ?
CBX7 inh: 1.1

Results for COCc1nnc(NC(=O)c2ccc(S(=O)(=O)N(C)C3CCCCC3)cc2)o1 ?
CBX7 inh: 0.155*

Results for CCCCN(C)S(=O)(=O)c1ccc(C(=O)Nc2c(C(=O)OCC)oc3ccccc23)cc1 ?
CBX7 inh: 1.13

What do the screens show for `CCOC(=O)c1cnc2ccc(C)cc2c1Nc1ccc(N(C)C)cc1`?
CBX7 inh: 0.378*

How did Cc1nnc(NC(=O)c2ccc(S(=O)(=O)N3CCCc4ccccc43)cc2)o1 do in these assays?
CBX7 inh: 0.0335*
